Where “and” joins values, the source holds several entries; their conditions need not be identical. Identical values can stand only once. Records with an inconclusive call do not appear. Calls of active or inactive are those of the source. The calls were made as follows, unless noted: active = hit-call score of the fitted dose curve at least 0.9, where 1 is the maximum; inconclusive = response in the unintended direction; inactive = score below 0.9.
Experiments:
[1] = molecular target: human Peroxisome Proliferator-activated Receptor alpha (PPARa), PPARA (gene 5465) (UniProt Q07869); experiment: ATG_PPARa_TRANS: Attagene TRANS-FACTORIAL HepG2 Assay for human Peroxisome Proliferator-activated Receptor alpha (PPARa) (AID 2283001);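 as to AC50: potency for gain of reporter signal over DMSO so agonist or activator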
How it was run: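 HepG2, transient MRTU transfection, 24 h treatment. RT-PCR → FAM labelling → capillary electrophoresis. Fit vs DMSO, positive direction.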

[2] = molecular target: human Peroxisome Proliferator-activated Receptor delta (PPARd), PPARD (gene 5467) (UniProt Q03181); experiment: ATG_PPARd_TRANS: Attagene TRANS-FACTORIAL HepG2 Assay for human Peroxisome Proliferator-activated Receptor delta (PPARd) (AID 2283002)
How it was run: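 Fluorescence from capillary electrophoresis of labelled RT-PCR reporter fragments gives the signal; DMSO sets baseline. Cells: HepG2 transiently carrying GAL4-UAS reporter units plus chimeric nuclear receptor-Gal4 proteins, exposed to chemicals for 24 h.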

[3] = molecular target: human Retinoic Acid Receptor beta (RARb), RARB (gene 5915) (UniProt P10826); experiment: ATG_RARb_TRANS: Attagene TRANS-FACTORIAL HepG2 Assay for human Retinoic Acid Receptor beta (AID 2283004)
How it was run: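 HepG2, transient MRTU transfection, NR–Gal4 chimera, 24 h treatment; RT-PCR plus CE fluorescence detection of reporter mRNA; gain of signal vs DMSO.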

[4] = molecular target: human Retinoic Acid Receptor gamma (RARg), RARG (gene 5916) (UniProt P13631); experiment: ATG_RARg_TRANS: Attagene TRANS-FACTORIAL HepG2 Assay for human Retinoic Acid Receptor gamma (RARg) (AID 2283009);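 as to AC50: AC50 is for reporter induction above DMSO meaning RARg activation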
How it was run: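 Transactivation of exogenous RARg-Gal4 fusion measured as reporter transcript induction after 24 h in transfected HepG2 cells. RNA reverse-transcribed, amplified, fluorescently labeled and resolved by capillary electrophoresis; increase relative to DMSO.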

[5] = molecular target: human RAR-related Orphan Receptor gamma (RORg), RORC (gene 6097) (UniProt P51449); experiment: ATG_RORg_TRANS: Attagene TRANS-FACTORIAL HepG2 Assay for human RAR-related Orphan Receptor gamma (RORg) (AID 2283011)
How it was run: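 Activity is scored as increase in GAL4-UAS reporter mRNA over DMSO, detected by fluorescent RT-PCR and capillary electrophoresis in HepG2 cells transiently expressing a RORg-Gal4 chimera, 24 h after dosing.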

[6] = molecular target: Retinoic acid receptor RXR-alpha (Homo sapiens) (UniProt P19793); experiment: ATG_RXRa_TRANS: Attagene TRANS-FACTORIAL HepG2 Assay for human Retinoid X Receptor alpha (RXRa) (AID 2283012)
How it was run: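 TRANS format reporting activity of exogenous RXRa-Gal4 chimera in transiently transfected HepG2, 24 h exposure. Reporter transcripts quantified by RT-PCR with capillary electrophoresis, with gain of signal scored relative to DMSO.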

[7] = molecular target: human Retinoid X Receptor beta (RXRb), RXRB (gene 6257) (UniProt P28702); experiment: ATG_RXRb_TRANS: Attagene TRANS-FACTORIAL HepG2 Assay for human Retinoid X Receptor beta (RXRb) (AID 2283013)
How it was run: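 Readout is reporter transcript induction after 24 h dosing. It is measured by RT-PCR of total RNA followed by fluorescent capillary electrophoresis. HepG2 liver cells carry transfected multiple reporter units driven by an exogenous RXRb-Gal4 fusion; activity is relative to DMSO.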

[8] = molecular target: human Thyroid Receptor alpha (THRa1), THRA (gene 7067) (UniProt P10827); experiment: ATG_THRa1_TRANS: Attagene TRANS-FACTORIAL HepG2 Assay for human Thyroid Receptor alpha (THRa1) (AID 2283014)
How it was run: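 First, HepG2 cells receive multiple GAL4-UAS reporter units and the chimeric receptor. They are then dosed for 24 h, after which RNA is reverse-transcribed, amplified, labelled, HpaI-cut and sized by capillary electrophoresis; gain relative to DMSO is scored.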

[9] = molecular target: Peroxisome proliferator-activated receptor gamma (Homo sapiens) (UniProt P37231); experiment: ATG_PPARg_TRANS: Attagene TRANS-FACTORIAL HepG2 Assay for human Peroxisome Proliferator-activated Receptor-gamma (PPARg) (AID 2283007)
How it was run: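 Multiplexed reporter transcription units in HepG2, 24 h dosing, reporter transcripts quantified by fluorescent RT-PCR and capillary electrophoresis. Increase over DMSO scored.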

[10] = molecular target: Nuclear receptor subfamily 1 group I member 2 (Homo sapiens) (UniProt O75469); experiment: ATG_PXR_TRANS: Attagene TRANS-FACTORIAL HepG2 Assay for human Pregnane X Receptor (PXR) (AID 2283008)
How it was run: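 HepG2 transfected (FuGene 6) with GAL4-UAS reporter units + PXR-Gal4 chimera; dosed 24 h. Total RNA → oligo(dT) RT → PCR → 6-FAM primer extension → HpaI cut → CE. Gain-of-signal vs DMSO.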

[11] = molecular target: human RAR-related Orphan Receptor beta (RORb), RORB (gene 6096) (UniProt Q92753); experiment: ATG_RORb_TRANS: Attagene TRANS-FACTORIAL HepG2 Assay for human RAR-related Orphan Receptor beta (RORb) (AID 2283010)
How it was run: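 Read-out is reporter mRNA induction, quantified by RT-PCR with fluorescent capillary electrophoresis, 24 h post-dose in transiently transfected HepG2 expressing exogenous NR-Gal4 chimera. Activity fitted upward versus DMSO.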

[12] = molecular target: Retinoic acid receptor alpha (Homo sapiens) (UniProt P10276); experiment: ATG_RARa_TRANS: Attagene TRANS-FACTORIAL HepG2 Assay for human Retinoic Acid Receptor alpha (RARa) (AID 2283005);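 as to AC50: potency for increased reporter signal meaning RARa activation over DMSO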
How it was run: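 HepG2 transiently transfected with multiplex GAL4-UAS reporter units including a human RARa–GAL4 chimera; 24 h compound exposure. Reporter mRNA quantified by RT-PCR, 6-FAM labeling and capillary electrophoresis; gain of signal versus DMSO.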

[13] = read-out: Intercellular Adhesion Molecule 1 (ICAM1), ICAM1 (gene 3383); experiment: BSK_3C_ICAM1: BioMAP Diversity Plus: 3C Assay for Intercellular Adhesion Molecule 1 (ICAM1) Biomarker Activity (AID 2283003; active = hit-call score of the fitted dose curve at least 0.9, where 1 is the maximum; inactive = score below 0.9); settings: primary human endothelial cells (HUVEC); actives raise or lower the signal
How it was run: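 ELISA readout of ICAM1 in human umbilical vein endothelial cells in the 3C system, taken 24 h post-dose. Gain or loss of signal versus DMSO was fitted in both directions, with SRB total-protein staining run in parallel.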

[14] = BSK_3C_Proliferation: Cell Proliferation Assessment in the BioMAP Diversity Plus: 3C Assay (AID 2283006; active = hit-call score of the fitted dose curve at least 0.9, where 1 is the maximum; inactive = score below 0.9;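 as to AC50: potency may reflect either rise or fall in cell number versus DMSO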); settings: primary human endothelial cells (HUVEC)
How it was run: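 Proliferation as total protein: sulforhodamine B (0.1%) stain of TCA-fixed subconfluent human umbilical vein endothelial cells, absorbance 560 nm, 48 h after dosing. Activity fitted in both directions against DMSO baseline.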

[15] = read-out: E-selectin (Homo sapiens) (UniProt P16581); experiment: BSK_3C_Eselectin: BioMAP Diversity Plus: 3C Assay for Eselectin Biomarker Activity (AID 2283015; active = hit-call score of the fitted dose curve at least 0.9, where 1 is the maximum; inactive = score below 0.9); settings: primary human endothelial cells (HUVEC); actives raise or lower the signal
How it was run: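 Human vascular endothelium from umbilical vein is exposed to test chemicals for 24 h. E-selectin levels are read by ELISA and compared with DMSO controls.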

[16] = read-out: Interleukin-1 alpha (IL1a), IL1A (gene 3552); experiment: BSK_BE3C_IL1a: BioMAP Diversity Plus: BE3C Assay for Interleukin-1 alpha (IL1a) Biomarker Activity (AID 2283016; active = hit-call score of the fitted dose curve at least 0.9, where 1 is the maximum; inactive = score below 0.9); settings: primary human bronchial epithelial cells; actives raise or lower the signal
How it was run: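 IL-1a measured by ELISA after 24 h treatment of human primary bronchial epithelial cells, with gain or loss of signal fitted versus DMSO. Parallel cultures stained with SRB gauge overt cytotoxicity.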

[17] = read-out: Monocyte Chemoattractant Protein-1 (MCP1), CCL2 (gene 6347); experiment: BSK_3C_MCP1: BioMAP Diversity Plus: 3C Assay for Monocyte Chemoattractant Protein-1 (MCP1) Biomarker Activity (AID 2283017; active = hit-call score of the fitted dose curve at least 0.9, where 1 is the maximum; inactive = score below 0.9); settings: primary human endothelial cells (HUVEC); actives raise or lower the signal
How it was run: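 Endothelial cells from human umbilical vein are dosed with chemical, cultured 24 h, then assayed for MCP-1 by ELISA; both increases and decreases are modelled against DMSO controls.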

[18] = read-out: Monocyte Chemoattractant Protein-1 (MCP1), CCL2 (gene 6347); experiment: BSK_4H_MCP1: BioMAP Diversity Plus: 4H Assay for Monocyte Chemoattractant Protein-1 (MCP1) Biomarker Activity (AID 2283018; active = hit-call score of the fitted dose curve at least 0.9, where 1 is the maximum; inactive = score below 0.9); settings: primary human endothelial cells (HUVEC); actives raise or lower the signal
How it was run: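 ELISA of MCP-1 (CCL2) 24 h after chemical dosing of HUVEC in the BioMAP 4H system. Gain or loss versus DMSO fitted; parallel SRB staining (560 nm) tracked overt cytotoxicity.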

[19] = read-out: Human Leukocyte Antigen - DR isotype (HLADR), HLA-DRA (gene 3122); experiment: BSK_3C_HLADR: BioMAP Diversity Plus: 3C Assay for Human Leukocyte Antigen - DR isotype (HLADR) Biomarker Activity (AID 2283019; active = hit-call score of the fitted dose curve at least 0.9, where 1 is the maximum; inactive = score below 0.9); settings: primary human endothelial cells (HUVEC); actives raise or lower the signal
How it was run: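 Endothelial cells from human umbilical vein are treated with test chemical; after 24 h, HLA-DR levels are measured by ELISA. Data are fitted in both directions using DMSO as the baseline.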

[20] = read-out: Interleukin-8 (IL8), CXCL8 (gene 3576); experiment: BSK_3C_IL8: BioMAP Diversity Plus: 3C Assay for Interleukin-8 (IL8) Biomarker Activity (AID 2283020; active = hit-call score of the fitted dose curve at least 0.9, where 1 is the maximum; inactive = score below 0.9); settings: primary human endothelial cells (HUVEC); actives raise or lower the signal
How it was run: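 IL-8 was measured by ELISA in HUVEC cultures 24 h after chemical dosing, with gain or loss of signal fitted relative to DMSO. Parallel SRB total-protein staining tracked overt cytotoxicity.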

Measured: AC50

Chain of Peroxisome proliferator-activated receptor gamma (Homo sapiens) (P37231 whole entry, looked up): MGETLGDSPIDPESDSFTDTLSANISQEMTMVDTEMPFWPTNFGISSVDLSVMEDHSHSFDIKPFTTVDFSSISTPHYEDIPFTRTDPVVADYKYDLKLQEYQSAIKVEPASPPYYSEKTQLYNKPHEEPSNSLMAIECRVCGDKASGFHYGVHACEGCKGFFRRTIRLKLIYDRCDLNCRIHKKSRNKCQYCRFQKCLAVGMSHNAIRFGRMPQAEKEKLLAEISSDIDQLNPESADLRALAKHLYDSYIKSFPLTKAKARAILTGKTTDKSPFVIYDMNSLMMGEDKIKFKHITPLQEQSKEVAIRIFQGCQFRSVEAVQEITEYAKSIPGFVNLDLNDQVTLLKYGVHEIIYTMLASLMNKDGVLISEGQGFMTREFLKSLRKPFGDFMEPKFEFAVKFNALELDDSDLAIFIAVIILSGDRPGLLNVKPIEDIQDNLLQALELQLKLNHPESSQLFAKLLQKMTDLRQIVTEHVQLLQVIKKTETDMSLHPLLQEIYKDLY
Chain of human RAR-related Orphan Receptor beta (RORb), RORB (gene 6096) (Q92753 whole entry, looked up, the tested form may be a part): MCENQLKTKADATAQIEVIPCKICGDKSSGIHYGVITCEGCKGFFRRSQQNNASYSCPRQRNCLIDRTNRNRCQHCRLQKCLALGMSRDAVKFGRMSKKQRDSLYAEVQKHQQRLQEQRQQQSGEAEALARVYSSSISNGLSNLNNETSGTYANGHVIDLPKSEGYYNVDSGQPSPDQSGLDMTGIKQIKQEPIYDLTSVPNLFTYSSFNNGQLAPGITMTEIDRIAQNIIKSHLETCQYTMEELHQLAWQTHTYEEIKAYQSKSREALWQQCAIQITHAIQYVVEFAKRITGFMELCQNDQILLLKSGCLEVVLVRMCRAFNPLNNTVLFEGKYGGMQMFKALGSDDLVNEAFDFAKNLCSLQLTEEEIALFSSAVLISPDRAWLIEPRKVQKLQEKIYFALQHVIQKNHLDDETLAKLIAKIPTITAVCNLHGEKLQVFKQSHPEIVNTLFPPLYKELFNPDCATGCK
Chain of E-selectin (Homo sapiens) (P16581 whole entry, looked up): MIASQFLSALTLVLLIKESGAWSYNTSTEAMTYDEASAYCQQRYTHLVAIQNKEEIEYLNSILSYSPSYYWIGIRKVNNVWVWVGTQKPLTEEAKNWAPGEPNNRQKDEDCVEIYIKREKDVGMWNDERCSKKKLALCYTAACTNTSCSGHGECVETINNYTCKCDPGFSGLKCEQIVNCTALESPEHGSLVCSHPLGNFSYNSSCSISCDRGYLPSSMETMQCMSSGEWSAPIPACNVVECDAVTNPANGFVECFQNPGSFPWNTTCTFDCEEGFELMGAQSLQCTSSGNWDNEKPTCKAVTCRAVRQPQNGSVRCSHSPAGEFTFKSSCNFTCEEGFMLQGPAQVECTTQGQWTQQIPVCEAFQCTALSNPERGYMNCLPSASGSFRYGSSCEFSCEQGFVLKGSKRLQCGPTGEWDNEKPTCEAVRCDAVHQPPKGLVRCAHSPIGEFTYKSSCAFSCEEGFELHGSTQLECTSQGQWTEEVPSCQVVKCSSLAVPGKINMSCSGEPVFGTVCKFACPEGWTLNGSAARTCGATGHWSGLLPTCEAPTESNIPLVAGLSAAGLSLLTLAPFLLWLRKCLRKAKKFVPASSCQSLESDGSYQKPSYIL
Chain of Retinoic acid receptor RXR-alpha (Homo sapiens) (P19793 whole entry, looked up, the tested form may be a part): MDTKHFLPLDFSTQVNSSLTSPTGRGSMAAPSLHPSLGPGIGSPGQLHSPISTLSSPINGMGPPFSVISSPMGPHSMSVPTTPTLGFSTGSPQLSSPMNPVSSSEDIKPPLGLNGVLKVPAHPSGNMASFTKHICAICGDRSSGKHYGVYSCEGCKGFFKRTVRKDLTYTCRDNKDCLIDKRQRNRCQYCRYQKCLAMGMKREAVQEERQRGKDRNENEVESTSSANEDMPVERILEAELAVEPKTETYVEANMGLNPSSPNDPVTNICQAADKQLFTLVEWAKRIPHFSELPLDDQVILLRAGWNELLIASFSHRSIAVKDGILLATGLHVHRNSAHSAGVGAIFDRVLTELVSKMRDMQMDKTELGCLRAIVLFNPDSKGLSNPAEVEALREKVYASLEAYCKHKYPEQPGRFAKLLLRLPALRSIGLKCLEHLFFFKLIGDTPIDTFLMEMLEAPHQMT
Chain of human Retinoic Acid Receptor beta (RARb), RARB (gene 5915) (P10826 whole entry, looked up, the tested form may be a part): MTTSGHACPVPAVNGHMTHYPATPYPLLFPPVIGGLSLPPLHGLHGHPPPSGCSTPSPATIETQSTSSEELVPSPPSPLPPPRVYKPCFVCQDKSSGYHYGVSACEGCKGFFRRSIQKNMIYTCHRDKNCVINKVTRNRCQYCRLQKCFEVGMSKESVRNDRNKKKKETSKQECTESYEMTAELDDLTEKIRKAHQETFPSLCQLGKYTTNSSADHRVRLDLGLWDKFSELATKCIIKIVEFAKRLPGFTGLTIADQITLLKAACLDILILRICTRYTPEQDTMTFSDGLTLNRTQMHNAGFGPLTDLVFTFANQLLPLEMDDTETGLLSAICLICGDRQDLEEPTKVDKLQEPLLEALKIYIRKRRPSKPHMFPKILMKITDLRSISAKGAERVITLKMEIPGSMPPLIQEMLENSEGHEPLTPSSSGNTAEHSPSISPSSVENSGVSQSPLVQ
Chain of human Peroxisome Proliferator-activated Receptor delta (PPARd), PPARD (gene 5467) (Q03181 whole entry, looked up, the tested form may be a part): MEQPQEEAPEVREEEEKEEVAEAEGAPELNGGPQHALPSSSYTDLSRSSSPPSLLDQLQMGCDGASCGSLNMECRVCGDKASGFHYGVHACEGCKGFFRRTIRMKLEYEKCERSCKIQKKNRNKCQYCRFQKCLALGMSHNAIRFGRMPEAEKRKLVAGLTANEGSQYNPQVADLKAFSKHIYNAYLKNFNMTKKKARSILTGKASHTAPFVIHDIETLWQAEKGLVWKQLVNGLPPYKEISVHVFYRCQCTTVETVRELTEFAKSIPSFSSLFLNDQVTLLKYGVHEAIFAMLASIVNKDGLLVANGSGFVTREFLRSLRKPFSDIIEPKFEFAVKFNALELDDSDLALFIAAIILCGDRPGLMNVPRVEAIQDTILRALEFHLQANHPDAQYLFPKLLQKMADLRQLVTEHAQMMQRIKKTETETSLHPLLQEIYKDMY
Chain of human RAR-related Orphan Receptor gamma (RORg), RORC (gene 6097) (P51449 whole entry, looked up, the tested form may be a part): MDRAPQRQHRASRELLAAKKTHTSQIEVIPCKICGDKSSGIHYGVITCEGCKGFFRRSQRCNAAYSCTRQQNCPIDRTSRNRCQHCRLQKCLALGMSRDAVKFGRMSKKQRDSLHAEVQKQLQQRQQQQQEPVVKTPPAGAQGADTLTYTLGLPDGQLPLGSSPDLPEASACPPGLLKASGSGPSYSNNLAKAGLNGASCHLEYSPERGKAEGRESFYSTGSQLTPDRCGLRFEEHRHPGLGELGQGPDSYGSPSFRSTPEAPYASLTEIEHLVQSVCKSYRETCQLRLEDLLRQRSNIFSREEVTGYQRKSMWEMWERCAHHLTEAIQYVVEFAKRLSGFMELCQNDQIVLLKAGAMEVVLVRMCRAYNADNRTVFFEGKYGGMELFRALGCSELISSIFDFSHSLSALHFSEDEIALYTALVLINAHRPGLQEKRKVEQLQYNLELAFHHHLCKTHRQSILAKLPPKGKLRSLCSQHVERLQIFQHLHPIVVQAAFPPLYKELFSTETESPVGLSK
Chain of human Retinoic Acid Receptor gamma (RARg), RARG (gene 5916) (P13631 whole entry, looked up, the tested form may be a part): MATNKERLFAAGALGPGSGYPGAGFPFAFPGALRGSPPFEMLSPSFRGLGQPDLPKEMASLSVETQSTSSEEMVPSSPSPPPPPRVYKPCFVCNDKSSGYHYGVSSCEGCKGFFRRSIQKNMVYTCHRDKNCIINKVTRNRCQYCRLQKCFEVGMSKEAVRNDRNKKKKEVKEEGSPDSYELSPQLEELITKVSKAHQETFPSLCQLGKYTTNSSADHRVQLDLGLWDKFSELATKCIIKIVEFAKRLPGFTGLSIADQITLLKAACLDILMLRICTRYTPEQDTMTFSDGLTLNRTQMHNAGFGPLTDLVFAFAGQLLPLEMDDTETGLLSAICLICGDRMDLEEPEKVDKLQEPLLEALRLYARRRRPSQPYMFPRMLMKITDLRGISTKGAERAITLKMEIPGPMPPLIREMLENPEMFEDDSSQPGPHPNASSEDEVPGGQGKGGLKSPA
Chain of human Retinoid X Receptor beta (RXRb), RXRB (gene 6257) (P28702 whole entry, looked up, the tested form may be a part): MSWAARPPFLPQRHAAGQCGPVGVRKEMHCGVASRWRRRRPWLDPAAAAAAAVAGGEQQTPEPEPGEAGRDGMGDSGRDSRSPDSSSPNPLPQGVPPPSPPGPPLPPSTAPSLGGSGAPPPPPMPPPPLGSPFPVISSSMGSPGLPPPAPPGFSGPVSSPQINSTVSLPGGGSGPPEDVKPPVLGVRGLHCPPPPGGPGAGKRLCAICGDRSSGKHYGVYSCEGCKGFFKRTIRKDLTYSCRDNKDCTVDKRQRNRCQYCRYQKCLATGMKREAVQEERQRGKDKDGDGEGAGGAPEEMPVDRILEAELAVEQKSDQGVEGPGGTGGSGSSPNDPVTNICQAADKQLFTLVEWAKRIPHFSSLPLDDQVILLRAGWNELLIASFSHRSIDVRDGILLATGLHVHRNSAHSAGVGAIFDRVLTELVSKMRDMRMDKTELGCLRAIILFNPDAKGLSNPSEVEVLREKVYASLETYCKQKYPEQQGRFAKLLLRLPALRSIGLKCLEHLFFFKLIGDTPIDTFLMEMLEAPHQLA
Chain of human Peroxisome Proliferator-activated Receptor alpha (PPARa), PPARA (gene 5465) (Q07869 whole entry, looked up): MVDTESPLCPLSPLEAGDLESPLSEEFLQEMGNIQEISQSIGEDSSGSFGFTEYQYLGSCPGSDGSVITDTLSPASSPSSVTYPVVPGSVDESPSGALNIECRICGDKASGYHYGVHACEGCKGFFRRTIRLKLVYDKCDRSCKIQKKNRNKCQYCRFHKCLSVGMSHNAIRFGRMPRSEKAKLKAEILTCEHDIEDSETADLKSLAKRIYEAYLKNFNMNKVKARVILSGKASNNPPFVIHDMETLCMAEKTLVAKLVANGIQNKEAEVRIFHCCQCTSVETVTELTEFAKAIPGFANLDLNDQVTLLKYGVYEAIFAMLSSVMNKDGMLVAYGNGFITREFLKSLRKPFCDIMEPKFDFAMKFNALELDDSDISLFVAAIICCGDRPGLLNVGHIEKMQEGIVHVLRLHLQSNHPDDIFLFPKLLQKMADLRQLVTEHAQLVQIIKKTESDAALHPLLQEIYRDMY

CC=CCO
inactive: [1] | [2] | [3] | [4] | [5] | [6] | [7] | [8]

Nc1ccc2cc3ccccc3cc2c1
inactive: [1] | [2] | [3] | [10] | [4] | [11] | [5] | [6]
active: [9] 26.8 µM

Nc1ncn([C@@H]2O[C@H](CO)[C@@H](O)[C@H]2O)c(=O)n1
inactive: [1] | [2] | [12] | [9] | [10] | [4] | [6] | [8]

O=c1[nH]c(=O)c2[nH]c(=O)[nH]c2[nH]1
inactive: [1] | [2] | [3] | [11] | [5] | [8]

COC(=O)c1sccc1S(N)(=O)=O
inactive: [1] | [2] | [12] | [9] | [10] | [4] | [11] | [5] | [8]

c1ccc2c(c1)ccc1ncccc12
active: [12] 13.4 µM | [14] 20 µM | [9] 67.1 µM | [4] 33.2 µM | [15] 16.4 µM | [16] 20 µM | [17] 5.9 µM | [19] 20 µM
not listed: [5] | [7] | [8]
inactive: all other assays above

C=CC(=O)OCCOC(=O)C=C
inactive: [1] | [2] | [3] | [10] | [5] | [6] | [7]
active: [8] 26.9 µM

O=C1CCCCCCCCCCCCCCCO1
active: [1] 54 µM | [2] 143 µM | [9] 100 µM | [7] 70.4 µM
inactive: [12] | [10] | [11] | [6] | [8]

C/C=C\C/C=C/CCCCCCCCOC(C)=O
active: [14] 22.3 µM | [9] 8.89 µM | [10] 40.8 µM | [15] 19.6 µM | [16] 12.1 µM | [19] 27 µM
not listed: [3] | [4] | [5] | [7] | [12]
inactive: all other assays above

CCCC(C)CCC(C)=O (stereo not drawn)
inactive: [1] | [2] | [3] | [12] | [9] | [10] | [4] | [11] | [7] | [8]

CC(C)(C)C1CCCCC1=O (stereo not drawn)
active: [7] 91.4 µM
inactive: [1] | [2] | [3] | [10] | [11] | [6] | [8]

C=CCOCC(O)CCl (stereo not drawn)
active: [10] 47.2 µM
not listed: [12]
inactive: all other assays above

CCO[Si](CCCN=C=O)(OCC)OCC
not listed: [5] | [7] | [11] | [12]
inactive: all other assays above

C=C(C)C(=O)OCC(C)C
inactive: [1]

c1ccc(-c2ccccn2)nc1
active: [14] 29 µM | [18] 20 µM
not listed: [3] | [4] | [5] | [7] | [11]
inactive: all other assays above

O=C(c1ccccc1)c1ccc(O)c(O)c1O
inactive: [1] | [2] | [12] | [11] | [6] | [8]
active: [9] 47 µM | [10] 24 µM

Cc1ccc(C(C)c2ccc(C)c(C)c2)cc1C
inactive: [1] | [2] | [3] | [11] | [6] | [7] | [8]
active: [9] 30.9 µM | [10] 2.91 µM

CC(=O)[C@H]1[C@H](C#N)C[C@H]2[C@@H]3CC=C4C[C@@H](O)CC[C@]4(C)[C@H]3CC[C@@]21C
inactive: [1] | [2] | [3] | [10] | [11] | [5] | [8]

CCCCCCCCCCCCCCCC[n+]1ccccc1
inactive: [1] | [2] | [3] | [12] | [9] | [10] | [4] | [7]

O=C(c1ccc(O)cc1)c1ccc(O)cc1O
active: [14] 20 µM and 15 µM | [9] 35.3 µM
not listed: [3] | [4] | [5] | [7] | [12]
inactive: all other assays above

CCCCCCCCCCCCCCCC[N+](C)(C)CC
inactive: [2] | [3] | [10] | [6]
active: [1] 13.3 µM | [13] 3.44 µM | [12] 17.8 µM | [14] 0.636 µM | [9] 15.6 µM | [4] 19.6 µM | [7] 13 µM | [8] 12.1 µM | [15] 3.48 µM | [16] 7.31 µM | [17] 2.66 µM | [18] 0.845 µM | [19] 0.932 µM | [20] 3.73 µM
